Measurements from PubChem BioAssay.
Active and inactive are the calls of the source.

Experiment: growth of efflux-deficient E. coli DRC39 – strain DRC39, OD650, 24 h, E. coli filamentation inducers, primary screen (AID 1178);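 further: growth measured as culture turbidity by optical density at 650 nm; test concentration not given here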
Settings: E. coli DRC39 acrAB, higher = more signal, called active from +8 up or from −8 down
In the case of `CS(=O)(=O)CCOC(=O)C1=CC(CCCO)=CC(c2cccs2)N(Cc2cc3c(cc2Br)OCO3)C=C1C(=O)OCCS(C)(=O)=O` (stereo not given), the z-score is reported as 0.571 (inactive).
In the case of `CCC[C@@H]1C=C(C(=O)O)[C@H](c2ccc(C)cc2)N1S(=O)(=O)c1ccc(C)cc1`, the z-score is reported as -0.591 (inactive).
With `CC(C)NC(=O)[C@@H]1c2ccccc2C(=O)N(Cc2ccccc2)[C@H]1c1ccc(CO)cc1` the z-score was 0.0003 (inactive).
With `Cc1ccc(S[C@]2(C(=O)NCc3ccccc3)CC(=O)N(Cc3ccccc3)[C@@H]2c2ccc(CO)cc2)cc1` the z-score was -0.037 (inactive).
With `COC(=O)c1ccc(C(O)C2C=CC3C(=O)N(C)C(=O)C3N2NC(=O)OC(C)(C)C)o1` (stereo not given) the z-score was -0.685 (inactive).
With `COc1ccc(C(=O)Nc2cccc(CN3C(=O)[C@]4(O[C@H](CC(=O)N5CCC[C@H]5CO)[C@@H]([Si](C)(C)c5ccc(OC)cc5)[C@@H]4C)c4ccccc43)c2)cc1` the z-score was 0.951 (inactive).
With `CC(C)Cc1ccc(CN2CC[C@@H](NS(=O)(=O)c3ccccc3)C2)cc1` the z-score was -20.5 (active).
In the case of `C=CCC(OC(C)=O)[C@@H]1[C@@H](N(Cc2cccc3ccccc23)C(=O)c2cccc3ccccc23)c2cc(OCCCO)ccc2N1C(=O)c1ccc2ccccc2n1` (stereo not given in full), the z-score is reported as 0.854 (inactive).
In the case of `COCCOC(=O)N1C(=O)[C@@]2(c3cc(C#CCNC(N)=O)ccc31)[C@H](c1ccc(OCCO)cc1)N1[C@H](c3ccccc3)[C@H](c3ccccc3)OC(=O)[C@H]1[C@@H]2C(=O)N1CCc2cc(OC)c(OC)cc2C1`, the z-score is reported as 0.583 (inactive).
With `O=C1C=CC(=O)[C@@H]2CC(COc3ccccc3)=C3[C@@H](CCc4ccccc4)OB(O)C[C@@H]3[C@H]12` the z-score was -0.569 (inactive).
For `[N-]=[N+]=NCc1ccccc1[C@@H]1OC(c2ccc(OCCCO)cc2)=N[C@]1(Cc1ccccc1N=[N+]=[N-])C(=O)NCc1ccccc1`, the z-score was -0.954 (inactive).
In the case of `NCCCCCCNC(=O)[C@H]1C[C@H]2C(=O)NCC(=O)N2[C@H]1c1cccc(OCCO)c1`, the z-score is reported as 1.42 (inactive).
With `CCCCCN1CC=CC23O[C@@H]4/C=C\CCC(C)OC(=O)C4[C@H]2C(=O)N(CCCCCO)[C@@H]3C1=O` (stereo not given in full) the z-score was 0.683 (inactive).
In the case of `O=C(NCc1ccccc1)[C@]1(CCS(=O)(=O)c2ccccc2)N=C(c2ccc(OCCCO)cc2)O[C@@H]1c1ccccc1`, the z-score is reported as 0.79 (inactive).
With `C=CC(=C)C1=CCO[C@@H]1[C@H]1CCCN1S(=O)(=O)c1ccccc1[N+](=O)[O-]` the z-score was 0.858 (inactive).
With `COc1ccc(C(=O)Nc2cccc(CN3C(=O)[C@@]4(O[C@@H](CCn5cc(CCO)nn5)[C@H]([Si](C)(C)c5ccc(OC)cc5)[C@H]4C)c4ccccc43)c2)cc1` the z-score was 1.7 (inactive).
With `CCCC[C@H]1OB(O)C[C@H]2C1=C(C)C[C@H]1C(=O)N(Cc3ccccc3)C(=O)[C@H]12` the z-score was 1.68 (inactive).
In the case of `COc1ccc(NN2C(C(O)c3ccc(OC)c(OCc4ccccc4)c3)C=CC3C(=O)N(C4CCCCC4)C(=O)C32)cc1` (stereo not given), the z-score is reported as -0.101 (inactive).
In the case of `COCC(=C=CC[C@H](O)c1ccc(OCCO)cc1)C[C@H](O)c1cc(Cl)cc(Cl)c1O`, the z-score is reported as 1.43 (inactive).
For `O=C/C=C/c1ccc2c(c1)OCO2`, the z-score was -1.34 (inactive).
In the case of `Cc1ccc(S[C@]2(C(=O)NCC(C)C)CC(=O)N(Cc3ccccc3Cl)[C@@H]2c2ccc(CO)cc2)cc1`, the z-score is reported as -0.115 (inactive).
With `CN(C)C(=O)[C@]1(CCC(=O)OC(C)(C)C)N=C(c2ccc(OCCCO)cc2)O[C@@H]1c1ccccc1N=[N+]=[N-]` the z-score was 0.752 (inactive).
In the case of `[N-]=[N+]=NCc1ccccc1C[C@]1(C(=O)NCCN2CCOCC2)N=C(c2ccc(OCCCO)cc2)O[C@H]1c1ccccc1N=[N+]=[N-]`, the z-score is reported as 1.73 (inactive).
For `O=C1O[C@H](c2ccccc2)[C@H](c2ccccc2)N2[C@H]1[C@@H](C(=O)Nc1nc3ccccc3s1)[C@]1(C(=O)Nc3ccccc31)[C@H]2c1ccc(O)cc1`, the z-score was -0.797 (inactive).

Experiment: growth of efflux-deficient E. coli DRC39 – strain DRC39, OD650, 48 h, E. coli filamentation inducers, primary screen (AID 1179);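 further: screen aims at cell division blockers that make cells filament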
Settings: E. coli DRC39 delta-acrAB growth, higher = more signal, called active from +8 up or from −8 down
For `CN1CCC(CCCO)=CC1c1ccc(CN2CCCC2)cc1` (stereo not given), the z-score was 0.201 (inactive).
For `C=C[C@H](C)[C@@H](O)c1ccc(O)c2ccccc12`, the z-score was 0.445 (inactive).
With `COCCOC(=O)N1C(=O)[C@@]2(c3cc(C#CC4=CCCCC4)ccc31)[C@H](C(=O)N1CCc3cc(OC)c(OC)cc3C1)[C@H]1C(=O)O[C@H](c3ccccc3)[C@H](c3ccccc3)N1[C@@H]2c1ccccc1OCCO` the z-score was 0.418 (inactive).
In the case of `COC(=O)C1=CC(CCCO)=CC(C2CC2)N(Cc2sc3ccccc3c2Cl)C=C1C(=O)OC` (stereo not given), the z-score is reported as -0.444 (inactive).
For `NC(=O)NCC#Cc1ccc2c(c1)[C@]1(C(=O)N2)[C@H](C(=O)N2CCCCCCC2)[C@H]2C(=O)O[C@H](c3ccccc3)[C@H](c3ccccc3)N2[C@@H]1c1ccc(OCCO)cc1`, the z-score was -0.318 (inactive).
In the case of `COc1ccccc1CN1C(=O)c2ccccc2[C@@H](C(=O)NCCN2CCOCC2)[C@@H]1c1ccc(CO)cc1`, the z-score is reported as -0.0251 (inactive).
For `O=c1cccc(C=Cc2ccccc2)o1`, the z-score was 0.761 (inactive).
With `C=C[C@@H](COC(C)=O)N(Cc1ccc([N+](=O)[O-])cc1)S(=O)(=O)c1ccc(Br)cc1` the z-score was 0.469 (inactive).
With `CC(C)C(=C=CC[C@@H](O)c1ccccc1OCCO)C[C@@H](O)c1ccccn1` the z-score was -0.628 (inactive).
In the case of `CCCCC=C[C@@H](NC(=O)c1ccc(C(=O)OC)cc1)c1ccccc1`, the z-score is reported as 0.623 (inactive).
In the case of `O=c1oc(-c2ccccc2)nc2cc(Br)ccc12`, the z-score is reported as -0.39 (inactive).
For `C=CC(COC(C)=O)NS(=O)(=O)c1ccc(Br)cc1` (stereo not given), the z-score was -1.05 (inactive).
For `CS(=O)(=O)CCOC(=O)C1=CC(CCCO)=CC(c2cccs2)N(Cc2cc3c(cc2Br)OCO3)C=C1C(=O)OCCS(C)(=O)=O` (stereo not given), the z-score was 0.503 (inactive).
With `CCC[C@@H]1C=C(C(=O)O)[C@H](c2ccc(C)cc2)N1S(=O)(=O)c1ccc(C)cc1` the z-score was 0.0595 (inactive).
For `CC(C)NC(=O)[C@@H]1c2ccccc2C(=O)N(Cc2ccccc2)[C@H]1c1ccc(CO)cc1`, the z-score was -0.176 (inactive).
With `Cc1ccc(S[C@]2(C(=O)NCc3ccccc3)CC(=O)N(Cc3ccccc3)[C@@H]2c2ccc(CO)cc2)cc1` the z-score was -0.472 (inactive).
In the case of `COC(=O)c1ccc(C(O)C2C=CC3C(=O)N(C)C(=O)C3N2NC(=O)OC(C)(C)C)o1` (stereo not given), the z-score is reported as -0.757 (inactive).
With `COc1ccc(C(=O)Nc2cccc(CN3C(=O)[C@]4(O[C@H](CC(=O)N5CCC[C@H]5CO)[C@@H]([Si](C)(C)c5ccc(OC)cc5)[C@@H]4C)c4ccccc43)c2)cc1` the z-score was 0.441 (inactive).
For `CC(C)Cc1ccc(CN2CC[C@@H](NS(=O)(=O)c3ccccc3)C2)cc1`, the z-score was -19.9 (active).
With `C=CCC(OC(C)=O)[C@@H]1[C@@H](N(Cc2cccc3ccccc23)C(=O)c2cccc3ccccc23)c2cc(OCCCO)ccc2N1C(=O)c1ccc2ccccc2n1` (stereo not given in full) the z-score was 0.424 (inactive).
In the case of `COCCOC(=O)N1C(=O)[C@@]2(c3cc(C#CCNC(N)=O)ccc31)[C@H](c1ccc(OCCO)cc1)N1[C@H](c3ccccc3)[C@H](c3ccccc3)OC(=O)[C@H]1[C@@H]2C(=O)N1CCc2cc(OC)c(OC)cc2C1`, the z-score is reported as 0.582 (inactive).
With `O=C1C=CC(=O)[C@@H]2CC(COc3ccccc3)=C3[C@@H](CCc4ccccc4)OB(O)C[C@@H]3[C@H]12` the z-score was -0.422 (inactive).
In the case of `[N-]=[N+]=NCc1ccccc1[C@@H]1OC(c2ccc(OCCCO)cc2)=N[C@]1(Cc1ccccc1N=[N+]=[N-])C(=O)NCc1ccccc1`, the z-score is reported as -1.96 (inactive).
In the case of `NCCCCCCNC(=O)[C@H]1C[C@H]2C(=O)NCC(=O)N2[C@H]1c1cccc(OCCO)c1`, the z-score is reported as 1.61 (inactive).
For `CCCCCN1CC=CC23O[C@@H]4/C=C\CCC(C)OC(=O)C4[C@H]2C(=O)N(CCCCCO)[C@@H]3C1=O` (stereo not given in full), the z-score was 0.389 (inactive).
In the case of `O=C(NCc1ccccc1)[C@]1(CCS(=O)(=O)c2ccccc2)N=C(c2ccc(OCCCO)cc2)O[C@@H]1c1ccccc1`, the z-score is reported as 1.05 (inactive).
In the case of `C=CC(=C)C1=CCO[C@@H]1[C@H]1CCCN1S(=O)(=O)c1ccccc1[N+](=O)[O-]`, the z-score is reported as 0.714 (inactive).
For `COc1ccc(C(=O)Nc2cccc(CN3C(=O)[C@@]4(O[C@@H](CCn5cc(CCO)nn5)[C@H]([Si](C)(C)c5ccc(OC)cc5)[C@H]4C)c4ccccc43)c2)cc1`, the z-score was 0.633 (inactive).
In the case of `CCCC[C@H]1OB(O)C[C@H]2C1=C(C)C[C@H]1C(=O)N(Cc3ccccc3)C(=O)[C@H]12`, the z-score is reported as 0.452 (inactive).
For `COc1ccc(NN2C(C(O)c3ccc(OC)c(OCc4ccccc4)c3)C=CC3C(=O)N(C4CCCCC4)C(=O)C32)cc1` (stereo not given), the z-score was 1.19 (inactive).
In the case of `COCC(=C=CC[C@H](O)c1ccc(OCCO)cc1)C[C@H](O)c1cc(Cl)cc(Cl)c1O`, the z-score is reported as 1.27 (inactive).
For `O=C/C=C/c1ccc2c(c1)OCO2`, the z-score was 0.594 (inactive).
With `Cc1ccc(S[C@]2(C(=O)NCC(C)C)CC(=O)N(Cc3ccccc3Cl)[C@@H]2c2ccc(CO)cc2)cc1` the z-score was -0.219 (inactive).
With `CN(C)C(=O)[C@]1(CCC(=O)OC(C)(C)C)N=C(c2ccc(OCCCO)cc2)O[C@@H]1c1ccccc1N=[N+]=[N-]` the z-score was 0.701 (inactive).
For `[N-]=[N+]=NCc1ccccc1C[C@]1(C(=O)NCCN2CCOCC2)N=C(c2ccc(OCCCO)cc2)O[C@H]1c1ccccc1N=[N+]=[N-]`, the z-score was 1.08 (inactive).
In the case of `O=C1O[C@H](c2ccccc2)[C@H](c2ccccc2)N2[C@H]1[C@@H](C(=O)Nc1nc3ccccc3s1)[C@]1(C(=O)Nc3ccccc31)[C@H]2c1ccc(O)cc1`, the z-score is reported as -1.24 (inactive).
